SRC1 TRFRET art – TR-FRET detection interference compounds, primary screen, artefact control for PPARgamma SRC-1 recruitment agonists, biochemical, TR-FRET emission ratio. TR-FRET ratio at 8 µM. 99,000 tested, 0.34% active. TR-FRET detection artefact counter-screen; hits give high values. AID 1051, 2008; in the data active = TR-FRET ratio above about 2300
PPARg SRC-1 ag – PPARgamma agonists recruiting SRC-1 coactivator, primary screen, biochemical. activation, % at 8 µM. PPARgamma-SRC-1 coactivator recruitment biochemical assay. Peroxisome proliferator-activated receptor gamma (Homo sapiens), P37231. 200,000 tested, 0.41% active; in the data active = activation above about 19%;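 also: 0% = DMSO and 100% = reference agonist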
Target sequence (P37231 whole entry, looked up): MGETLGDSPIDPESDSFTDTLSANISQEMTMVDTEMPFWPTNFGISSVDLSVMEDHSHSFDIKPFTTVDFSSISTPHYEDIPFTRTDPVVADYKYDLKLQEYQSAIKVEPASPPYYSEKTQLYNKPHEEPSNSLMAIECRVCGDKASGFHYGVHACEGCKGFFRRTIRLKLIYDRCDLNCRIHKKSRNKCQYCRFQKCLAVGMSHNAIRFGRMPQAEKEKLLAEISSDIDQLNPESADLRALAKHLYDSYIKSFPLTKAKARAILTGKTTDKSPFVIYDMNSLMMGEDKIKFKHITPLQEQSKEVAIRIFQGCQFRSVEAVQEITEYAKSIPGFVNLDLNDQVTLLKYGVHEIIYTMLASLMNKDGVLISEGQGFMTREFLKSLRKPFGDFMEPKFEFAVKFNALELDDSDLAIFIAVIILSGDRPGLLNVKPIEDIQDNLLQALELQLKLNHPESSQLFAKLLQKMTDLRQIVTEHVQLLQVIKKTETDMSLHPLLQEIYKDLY
PPARg SRC3 recr – PPARgamma agonists recruiting SRC-3 coactivator, primary screen, biochemical | 200,000 tested, 0.26% active | Peroxisome proliferator-activated receptor gamma (Homo sapiens), P37231 | biochemical PPARgamma/SRC-3 coactivator recruitment assay | activation, % at 8 µM; in the data active = activation above about 23%;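 also: 0% = DMSO and 100% = reference agonist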
SRC3 TRFRET art – TR-FRET detection interference compounds, artefact control for PPARgamma SRC-3 recruitment agonists, biochemical, TR-FRET ratio; TR-FRET artefact counter-screen, PPARgamma/SRC-3 format; hits give high values; TR-FRET ratio at 8 µM; 99,000 tested, 0.39% active
SRC2 TRFRET art – TR-FRET signal artefacts, primary screen, artefact control for PPARgamma SRC-2 agonist project, biochemical; TR-FRET artefact counter-screen; hits give high values; AID 1049, 2008; TR-FRET ratio at 8 µM; 200,000 tested, 0.4% active
PPARg SRC-2 ag – agonists of PPARg-SRC-2 recruitment, primary screen, biochemical, HTS. Peroxisome proliferator-activated receptor gamma (Homo sapiens), P37231. PPARgamma LBD-SRC-2 recruitment. activation, % at 8 µM. 200,000 tested, 0.34% active. AID 1032, 2008; in the data active = activation above about 22%;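 also: 0% = vehicle and 100% = reference agonist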
Starred values were filed as active, the others as inactive; · = not tested or not shown. Shown are actives, neighbours in structure and some others; about 0.9% of the full set was active somewhere. Rule as the data show it, unless noted: active = TR-FRET ratio above about 2000; inactive = the rest.

SMILES | SRC1 TRFRET art | PPARg SRC-1 ag | PPARg SRC3 recr | SRC3 TRFRET art | SRC2 TRFRET art | PPARg SRC-2 ag
C=CCn1c(=S)[nH]c2sccc2c1=O | 1985 | 7 | 0 | 1503 | 1612 | 9
COC(=O)c1cc(Cl)c(NC(=O)c2ccc(C(C)(C)C)cc2)cc1OC | · | 5 | 20 | · | 1607 | 8
CCOC(=O)c1c(NC(=O)C(C)Sc2cn(C)c3ccccc23)sc2c1CCC2 (configuration not stated) | 1794 | 10 | 5 | 1894 | 1483 | 24*
C=CCn1c(=O)c2ccccc2n2c(SCC(=O)c3ccccc3)nnc12 | · | 8 | 27* | · | 1556 | 1
CC1CCCC(NC(=S)Nc2cccc(S(=O)(=O)N(C)C)c2)C1C (configuration not stated) | 1707 | 2 | 5 | 1583 | 1570 | 10
O=[N+]([O-])c1ccccc1S(=O)(=O)N1CCN(Cc2ccc3c(c2)OCO3)CC1 | 1546 | -1 | -1 | 1531 | 1694 | -6
COc1ccc(C(=O)Nc2cc(C)c3c(=O)oc4ccccc4c3n2)cc1 | · | 24* | -5 | · | 1536 | 1
Cc1[nH]nc2c1C(c1ccc(-c3ccc(Cl)cc3)o1)C(C#N)=C(N)O2 (configuration not stated) | 1928 | 7 | 4 | 1758 | 1664 | 23*
COc1ccc(S(=O)(=O)Nc2c(F)cccc2F)cc1 | 1989 | 3 | 5 | 1710 | 2118* | 22*
CC1Cc2ccccc2N1C(=O)CSc1nnnn1C(C)C (configuration not stated) | · | 6 | 9 | · | 1560 | -2
Cc1cc2nc(-c3ccc(SCC(=O)Nc4ccc5c(c4)OCCO5)nc3)[nH]c2cc1C | · | 1 | 1 | · | 2267* | 3
NNc1nc2c(-c3ccc(F)cc3)nnn2c2ccccc12 | 1861 | 24* | 6 | 1482 | 1767 | 9
O=C(Nc1nc2c(cc3c4c(cccc42)CC3)s1)c1ccccc1Cl | 2264 | 2 | -4 | 2115* | 1981* | 11
CCN(CC)CCN(Cc1cc2cc3c(cc2[nH]c1=O)OCCO3)C(=O)NC1CCCCC1 | · | 19* | 3 | · | 1649 | -2
COC(=O)c1cc(C(=O)OC)cc(-n2c(C)cc(C(=O)COC(=O)CNS(=O)(=O)c3ccc(C)cc3)c2C)c1 | 1929 | 6 | -1 | 1495 | 1459 | 7
COc1ccccc1-c1nc(SCC(=O)NCC2CCCO2)c2c(=O)n(C)c(=O)n(C)c2n1 (configuration not stated) | 1936 | 0 | 4 | 1695 | 1519 | -5
COC(=O)c1ccc(OC(=O)CCN2c3ccccc3Sc3ccccc32)cc1 | 1971 | 11 | 6 | 2754* | 2002* | 16
Cc1cc(N2C3CCC2CC(O)(c2ccc(F)cc2)C3)nc(-c2ccccc2)n1 (configuration not stated) | · | 4 | -9 | · | 1437 | -8
O=C(Nc1nc(-c2cccs2)cs1)c1ccc(S(=O)(=O)N2CCCC2)cc1 | · | -5 | 4 | · | 2064* | 0
CCc1ccc(-n2c(SCC(=O)Nc3cccc(S(=O)(=O)NC4=NCCCCC4)c3)nc3ccccc3c2=O)cc1 | 1667 | -10 | 2 | 1653 | 1490 | -1
COC(=O)CN(n1cnnc1)S(=O)(=O)c1ccc(C)cc1 | · | 0 | -5 | · | 1568 | 5
O=C(CCC1CCCN(C(=O)C2=CCCCC2)C1)N1CCN(c2ccccn2)CC1 (configuration not stated) | 1823 | 25* | 3 | 1738 | 1611 | -3
O=C(CSc1nnc2c(n1)[nH]c1ccc(S(=O)(=O)N3CCOCC3)cc12)Nc1ccccc1Cl | 2042 | 10 | 14 | 2209* | 1683 | 9
Cc1ccccc1C(O)c1ccccn1 (configuration not stated) | · | -4 | 2 | · | 1479 | 9
CSc1nc(N)c2c(C)c(C)sc2n1 | 1730 | 0 | 2 | 1821 | 1556 | 6
